PubChem BioAssay (NCATS)
Records with an inconclusive call do not appear. Entries that show only a call come without a potency. Activity calls are given as the source filed them. The call rests on the fitted dose curve; in most records, active means well fitted cell-killing curve with a large enough effect; inconclusive means small, poorly fitted or top-dose-only effect; inactive means flat fitted curve, though single readings scatter. Numbered stars: 1 amine (or outer) side, 2 acyl side, 3 side chain; on linkers, the order of the positions; unused ones are H or OH. Bridge positions count the residues as written; N and C are the ends. Square brackets hold non-standard residues; d marks the D form. Peptide text beside a SMILES is read from it. I, II: the chains in the order shown. Actinocin(9to1) = Cc1c2oc3c(C)ccc(C(=O)[*:1])c3nc-2c(C(=O)[*:2])c(N)c1=O; NMeV = CN[C@H](C(=O)O)C(C)C; Sar = CNCC(=O)O
Potency means the concentration at half of the fitted maximal effect.

Experiment: Cell Viability - LYMP2-022 (AID 987); further: nearly all actives have a fitted effect of over 55% in size
Details: LYMP2-022 lymphoblastoid cell viability; series mostly up to 92.2 µM
Source text: NIH Chemical Genomics Center [NCGC]
NIH Molecular Libraries Screening Centers Network [MLSCN]
National Institutes of Environmental Health Sciences [NIEHS]
National Toxicology Program [NTP]
We have developed a 1536-well cell-based assay for quantitative high throughput screening (qHTS) against a number of cell lines to determine in vitro cytotoxicity of small molecules. This particular assay uses a human lymphoblastoid cell line (LYMP2-022) purchased from Coriell Institute for Medical Research.
NCGC Assay Protocol Summary:
The CellTiter-Glo luminescent cell viability assay (Promega) is a homogeneous method to measure the number of viable cells in culture. The end point readout of this assay is based on quantitation of intracellular ATP, an indicator of metabolic activity, using the luciferase reaction. Luciferase catalyzes the oxidation of beetle Luciferin to oxyluciferin and light in the presence of ATP. The luminescent signal is proportional to amount of ATP present.
Using the CellTiter-Glo luminescent cell viability assay, the amount of cellular ATP was measured in the lymphoblastoid cell line with complete culture medium following compound treatment for 24 hours. The assay was performed in opaque white Kalypsys 1536-well plates. In the screen, tetraoctylammonium bromide was used as positive control. Library compounds were measured for their ability to cause acute toxicity in the cell line, as reflected by a decrease in intracellular ATP levels, in a concentration-dependent manner. […] AC50 values were determined from concentration-response data modeled with the standard Hill equation.
qHTS protocol for CellTiter Glo lymphoblastoid cellular assay
[Step] [Parameter] [Value] [Description]
1. Reagent; 5 uL; 2500 lymphoblastoid cells/well
2. Time; 5 hr; 37 C incubation
4. Controls; 23 nL; Tetraoctylammonium bromide 6.4pM to 92 uM
5. Time; 24 hr; 37 C incubation
6. Reagent; 5 uL; CellTiter Glo reagent
7. Time; 30 min; Room Temperature
8. Detection; Luminescence; Viewlux plate reader
Keywords: cell viability, cytotoxicity, lymphoblastoid cell line, luminescence, NTPHTS, NTPHTS_NCGC, NIEHS, DSSTox, MLSMR, MLSCN, NIH Roadmap, qHTS, NCGC
For `COC1=CC(=O)C[C@@H](C)[C@]12Oc1c(Cl)c(OC)cc(OC)c1C2=O`, the Potency was “inactive”.
For `O=C(O)CCCCC(=O)O`, the Potency was “inactive”.
With `CN(C)/N=N/c1nc[nH]c1C(N)=O` the Potency was “inactive”.
With `CC(=O)Oc1ccc(C(c2ccc(OC(C)=O)cc2)c2ccccn2)cc1` the Potency was “inactive”.
With `COc1cccc2c1C(=O)c1c(O)c3c(c(O)c1C2=O)C[C@@](O)(C(C)=O)C[C@@H]3O[C@H]1C[C@H](N)[C@H](O)[C@H](C)O1` the Potency was 0.1 µM (active).
For `Oc1ccc(O)cc1`, the Potency was 39.8 µM (active).
In the case of `CC/C(=C(/CC)c1ccc(O)cc1)c1ccc(O)cc1`, the Potency was “inactive”.
With `CC(C)(C)CC(C)(C)c1ccc(OCCOCC[N+](C)(C)Cc2ccccc2)cc1` the Potency was 15.8 µM (active).
In the case of `COc1cccc2c1C(=O)c1c(O)c3c(c(O)c1C2=O)C[C@@](O)(C(=O)CO)C[C@@H]3O[C@H]1C[C@H](N)[C@H](O)[C@H](C)O1`, the Potency was 0.251 µM (active).
For `C=C(CC)C(=O)c1ccc(OCC(=O)O)c(Cl)c1Cl`, the Potency was 39.8 µM (active).
With `CCCCCCc1ccc(O)cc1O` the Potency was “inactive”.
In the case of `CC(=O)O[C@]1(C(C)=O)CC[C@H]2[C@@H]3C[C@H](C)C4=CC(=O)CC[C@]4(C)[C@H]3CC[C@@]21C`, the Potency was 39.8 µM (active).
In the case of `C=CCc1ccc(O)c(OC)c1`, the Potency was “inactive”.
With `C[C@]12CC[C@@H]3c4ccc(O)cc4CC[C@H]3[C@@H]1CC[C@@H]2O` the Potency was “inactive”.
With `Nc1ccc(C(=O)O)cc1` the Potency was “inactive”.
In the case of `CC(O)C(=O)O` (stereo not given), the Potency was “inactive”.
In the case of `Cc1c2oc3c(C)ccc(C(=O)N[C@@H]4C(=O)N[C@H](C(C)C)C(=O)N5CCC[C@H]5C(=O)N(C)CC(=O)N(C)[C@@H](C(C)C)C(=O)O[C@@H]4C)c3nc-2c(C(=O)N[C@@H]2C(=O)N[C@H](C(C)C)C(=O)N3CCC[C@H]3C(=O)N(C)CC(=O)N(C)[C@@H](C(C)C)C(=O)O[C@@H]2C)c(N)c1=O` (I: T[dV]P[Sar][NMeV] / II: T[dV]P[Sar][NMeV]; ester I:1-I:C, II:1-II:C; linker I:N-II:N via Actinocin(9to1)), the Potency was 0.0126 µM (active).
In the case of `O=C1OC(c2ccc(O)cc2)(c2ccc(O)cc2)c2ccccc21`, the Potency was “inactive”.
For `O=c1ccc2ccccc2o1`, the Potency was “inactive”.
With `NC(=NCCCCCCN=C(N)/N=C(\N)Nc1ccc(Cl)cc1)/N=C(\N)Nc1ccc(Cl)cc1` the Potency was 39.8 µM (active).
